Source: PubChem BioAssay (Broad Institute)
In the library only some 3.4% were active in any assay of this set; here they are far more common.
Env fusion inh: HIV envelope-mediated fusion inhibition; HeLa-JRFL Env/CEM21 cell fusion, luciferase; inhibition, % at 12.3 µM; actives 1.1% (n = 360,000);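 active = mean replicate inhibition score of at least 50 and every replicate individually at or above 50; inconclusive = only one of the two criteria met; inactive = mean below 50 and not all replicates reaching 50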;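 also: 0% = plate neutral controls and 100% = maraviroc near 300 nM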
miR122 inh: blocks miR-122 activity in Huh7 sensor cells; Huh7 miR-122 Renilla luciferase sensor, 48 h; neutral wells = 0, positive control = 100; activation (reporter increase), % at 12.5 µM; actives 0.3% (n = 340,000);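 active = mean replicate activation score at least 90 and every replicate individually at or above 90; inconclusive = only one of the two criteria met; inactive = neither criterion met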;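 also: higher luciferase means less miR-122 activity so hits act as miR-122 inhibitors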
Wnt bcat act: activates Wnt/beta-catenin signaling in a reporter cell assay; actives 1.2% (n = 300,000); activation, % at 9.35 µM; activator, plate reader; in the data active = activation above about 30%, passing the limit was not always enough; inconclusive = no clear call, values can overlap the other calls;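 also: 0% = neutral control wells and 100% = positive control wells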
esBAF inh: blocks esBAF chromatin remodeling in mouse ES cells | reporter increase, % at 12.5 µM | Bmi1-luciferase knock-in reporter, 24 h; 100% = twice the neutral-well signal | AID 602393 | actives 2% (n = 350,000); in the data active = activation above about 40%; inconclusive = no clear call, values can overlap the other calls;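 also: 0% = median of the plate's neutral control wells and 100% = double that signal; a rise in the Bmi1 reporter signal indicates esBAF inhibition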
MITF TRPM1 HTS: activators of MITF-driven TRPM1 promoter activity in SK-MEL-5 cells; SK-MEL-5 TRPM1-promoter luciferase, 24 h; % of positive control, neutral wells = 0; activation, % at 12.5 µM; actives 0.75% (n = 300,000);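 active = mean activation of at least 80% with every replicate also reaching 80%; inconclusive = mean reaches 80% but some replicate falls short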;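 also: 0% = neutral control wells and 100% = parthenolide positive control wells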
Ring1 derepress: esBAF inhibition confirmed by Ring1 de-repression; mouse ESC E14, Ring1 mRNA RT-qPCR fold change; 550 tested, under 10 active; fold change at 33 µM; shares compounds with esBAF inh;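 active = Ring1 gene expression raised more than 2-fold over untreated cells in both replicates at either tested dose; inconclusive = only one replicate above 2-fold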;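 also: Ring1 transcript normalised to actin housekeeping signal by TaqMan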
esBAF Fgf4 qPCR: confirmation of esBAF inhibitors: Fgf4 repression in mouse ESCs; mouse ESC E14, Fgf4 mRNA qPCR fold change; hits give low values; shares compounds with esBAF inh; Fgf4 expression fold change at 33 µM; AID 743177; actives 4% (n = 550);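 active = Fgf4 expression under 0.8 fold of control in both repeat measurements at one or both tested doses; inconclusive = under 0.8 fold in just a single repeat measurement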;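 also: Fgf4 transcript normalised to actin in duplex TaqMan qPCR; cells exposed to compound for 24 h before lysis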
esBAF Bmi1 qPCR: confirmation of esBAF inhibitors: Bmi1 de-repression in mouse ESCs; shares compounds with esBAF inh; mouse ESE14 ES cells, Bmi1 mRNA qPCR fold; hits give high values; fold change at 33 µM; 550 tested, under 10 active; AID 743180;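 active = Bmi1 expression fold change above 6 at either tested concentration, seen in replicate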;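 also: higher fold means more Bmi1 de-repression and stronger esBAF inhibition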
A549 cytotox: cytotoxicity in A549 cells; cell viability change % (negative = cytotoxic), % at 25 µM, hits read low; shares compounds with esBAF inh; 550 tested, under 10 active; AID 743188; plate reader; call rule not given here
HepG2 tox SP: HepG2 cell cytotoxicity at single point; shares compounds with esBAF inh; plate reader; hits give low values; activity change, negative = inhibition, % at 25 µM; actives 4% (n = 550); AID 743189; in the data active = activity change below about -50%
HEK293 tox SP: kills or reduces viability of HEK293 cells; shares compounds with esBAF inh; HEK293 cytotoxicity, plate reader; activity change, negative = inhibition, % at 25 µM, hits read low; actives 3% (n = 550); in the data active = activity change below about -38%, passing the limit was not always enough
The depositor's hits bear a star; u = inconclusive; x = not tested or not shown; [ ] = another dose, or the depositor's remark.

SMILES	Env fusion inh	miR122 inh	Wnt bcat act	esBAF inh	MITF TRPM1 HTS	Ring1 derepress	esBAF Fgf4 qPCR	esBAF Bmi1 qPCR	A549 cytotox	HepG2 tox SP	HEK293 tox SP
O=C(Nc1ccc([N+](=O)[O-])cc1)Nc1ccon1	-135	u	-2	-19	-35	x	x	x	x	x	x
CN(c1ccc(OCC(=O)OCC(=O)Nc2ccc(F)cc2)cc1)S(=O)(=O)c1ccc(Cl)cc1	-26	0	-1	x	-5	x	x	x	x	x	x
O=C(C[C@H]1CC[C@@H](NC(=O)C2CCC2)[C@@H](CO)O1)Nc1nccs1	-18[16.7 µM]	x	x	0	x	x	x	x	x	x	x
COC(=O)Cc1ccc(OCc2ccc(Cl)nc2)cc1	-20	-5	-2	59*	95*	1.2	0.91	1.8	0	-30	-4
CCS(=O)(=O)n1nc(-c2ccc(Cl)cc2)nc1SC	-105	-20	x	57*	66	1.2	0.9	1.2	-15	21	-20
CC(C)NC(=O)N1C[C@H]2[C@@H](c3ccccc31)[C@@H](CO)N2C(=O)c1ccncc1	x	19[16.7 µM]	x	-4	x	x	x	x	x	x	x
c1ccc(Cn2cnc3ccccc32)cc1	x	-6	x	106*	63	1.4	1	1.7	0	-24	-10
CC1CN(C(=O)c2cc(S(=O)(=O)N3CCCC3)ccc2Cl)CC(C)O1 (stereo unspecified)	2	x	-3	x	-9	x	x	x	x	x	x
Cc1ccc2nc(=O)c(NNc3ccccc3)cnc2c1	18	x	u	x	72	x	x	x	x	x	x
CC1(C)Cc2ccccc2-c2nnc(SCc3ccccc3)n21	x	-7	3	38	36	x	x	x	x	x	x
Fc1ccc(Nc2nnc(-c3ccncc3)s2)cc1Cl	-26	-5	1	67*	x	1.2	0.88	1.6	-6	-25	-2
COc1ccc(Nc2nc3cc(-c4ccsc4)sc3c(=O)n2C)cc1OC	-20	5	10	30	x	x	x	x	x	x	x
O=C(c1csc(Nc2ccccc2Cl)n1)N1CCCC1	-86	-6	x	54*	x	1.1	0.93	1.1	3	-35	-2
c1ccc2nc3c(ccc4ccccc43)cc2c1	-265	4	2	70*	28	0.92	1	1.1	-12	31	-17
Cc1cccc(C(=O)Nc2cccc(C(=O)NC3CCCC3)c2)c1	-1	7	2	1	9	x	x	x	x	x	x
COc1ccc(NS(=O)(=O)c2ccc(N3CCOCC3)c(NC(=O)C(C)C)c2)cc1	9	-8	1	5	-8	x	x	x	x	x	x
Cc1cc(NC(=O)Nc2ccc3c(ccn3C)c2)sn1	-36	1	25	81*	106*	1.5	0.94	1.5	-2	1	-11
CCOC(=O)C1=C(CSc2nc(-c3ccccc3)ccc2C#N)OC(N)=C(C#N)C1c1cccnc1 (stereo unspecified)	x	5	x	73*	49	1.2	u	1.7	-6	-16	11
Cc1ccnc(N2C(=O)c3cccc4c([N+](=O)[O-])ccc(c34)C2=O)c1	x	-6	27	-1	-11	x	x	x	x	x	x
COc1ccc(/C=C/C(=O)Oc2cccc(/C=N/NC(=O)Cc3ccc(Br)cc3)c2)cc1	-34	-8	-23	63*	38	1.2	u	1.6	-3	2	5
CC(C)C(=O)Nc1cccc(NC(=S)NC(=O)c2ccc(Cl)cc2)c1	u	-6	x	34	x	x	x	x	x	x	x
CN(C)C(=O)C[C@H]1CC[C@@H]2[C@H](COC[C@H](O)CN2CC2CCOCC2)O1	x	-2[16.7 µM]	x	3	x	x	x	x	x	x	x
Cc1c(CCOC(=O)c2ccccc2)sc[n+]1CC(=O)c1ccc(Br)cc1	x	-1	x	7	-8	x	x	x	x	x	x
